Ten compounds from PubChem BioAssay (NCI) can be followed below.

This is part of a sample that, as a whole, favours compounds with a hit. Of some 79,000 tested, about 15% had one in any assay. Values without a mark were called inactive. Activity calls are given as the source filed them. No stated cut-off is given here; in the data, active means growth inhibition above about 70%; inactive means the rest.

A short description of experiment [1]: NCI Yeast Anticancer Drug Screen. Data for the rad50 strain (AID 155).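 Further: 0% = growth of vehicle-only cultures of the same strain.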 The note with it: S. cerevisiae rad50 strain growth inhibition, hits give high values. In a few lines:
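A DNA repair-deficient yeast mutant serves as the test organism; compound-induced growth inhibition is calculated against vehicle-treated cells.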

The nature of experiment [2]: NCI Yeast Anticancer Drug Screen. Data for the mec2-1 strain (AID 157). The note with it: S. cerevisiae mec2-1 strain, hits give high values. In a few lines:
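Cells of the genetically defined mec2-1 yeast strain are incubated with test compound. Inhibition of growth is calculated against vehicle-treated controls.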

Experiment [3] in a line: NCI Yeast Anticancer Drug Screen. Data for the sgs1 mgt1 strain (AID 161).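 Further: 0% = growth of cultures given vehicle only.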 The note with it: S. cerevisiae sgs1 mgt1 strain, hits give high values. In a few lines: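 Test agents were incubated with a DNA-repair-mutant yeast strain. Growth was then read and compared against vehicle-treated controls.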
Experiment [4] in a line: NCI Yeast Anticancer Drug Screen. Data for the cln2 rad14 strain (AID 165).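 Further: 0% = growth equal to vehicle treated cultures.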 The note with it: S. cerevisiae cln2 rad14 strain, hits give high values. The essentials:
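The screen exposed genetically defined yeast (cln2 rad14) to test compounds and scored growth inhibition relative to vehicle-treated controls.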

Experiment [5] is described as follows: NCI Yeast Anticancer Drug Screen. Data for the bub3 strain (AID 167). The note with it: S. cerevisiae bub3 mutant strain, hits give high values. The essentials:
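Inhibition values come from growth of compound-treated mutant yeast normalised to vehicle-treated controls.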

A short description of experiment [6]: NCI Yeast Anticancer Drug Screen. Data for the mlh1 rad18 strain (AID 175). The note with it: S. cerevisiae mlh1 rad18 strain growth inhibition, hits give high values. The essentials:
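Compound-treated yeast growth, normalised to vehicle controls. Strain bears defined DNA repair mutations.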

Where [7] appears, read: at 5.0 µM (retest, dose inferred, filed as 0.5).
Where [8] appears, read: at 50.0 µM (retest, dose inferred, filed as 5.0).

In the case of `CN(C)c1ccc(/C=C/c2ccnc3ccccc23)c(O)c1`, the growth inhibition in experiment [1] (setting [7]) is 0%; in experiment [1] (setting [8]), -6%; in experiment [1] (at 50.0 µM), 57%; in experiment [2] (setting [7]), -4%; in experiment [2] (setting [8]) it was -4%; in experiment [2] (at 50.0 µM), 28.6%. Moreover, the growth inhibition is 0% in experiment [3] (setting [7]); -6% in experiment [3] (setting [8]); 58.9% in experiment [3] (at 50.0 µM); 3% in experiment [4] (setting [7]); -3% in experiment [4] (setting [8]); 34% in experiment [4] (at 50.0 µM). The growth inhibition is -4% in experiment [5] (setting [7]); -6% in experiment [5] (setting [8]); 40.9% in experiment [5] (at 50.0 µM); -8% in experiment [6] (setting [7]); -2% in experiment [6] (setting [8]); 68.8% in experiment [6] (at 50.0 µM).

In the case of `Nc1ccc2c(c1)NCCN2`, the growth inhibition in experiment [1] (setting [7]) was 42%; in experiment [1] (setting [8]), 76% (active); in experiment [1] (at 50.0 µM) it was 84% (active); in experiment [2] (setting [7]) it was 5%; in experiment [2] (setting [8]) it was 17%; in experiment [2] (at 50.0 µM) it was 32.1%. Further, the growth inhibition was 4% in experiment [3] (setting [7]); 20% in experiment [3] (setting [8]); 23.5% in experiment [3] (at 50.0 µM); 3% in experiment [4] (setting [7]); 6% in experiment [4] (setting [8]); 21.4% in experiment [4] (at 50.0 µM). For the same compound, the growth inhibition in experiment [5] (setting [7]) is 1%; in experiment [5] (setting [8]), 18%; in experiment [5] (at 50.0 µM), 18.2%; in experiment [6] (setting [7]) it was 7%; in experiment [6] (setting [8]), 31%; in experiment [6] (at 50.0 µM), 53.4%.

On to `Oc1cc(Cl)cc2c1-c1ccc(Cl)cc1C2O` (stereo not given), for which the growth inhibition in experiment [1] (setting [7]) is 9%; in experiment [1] (setting [8]), 97% (active); in experiment [1] (at 50.0 µM) it was 95.2% (active); in experiment [2] (setting [7]), 6%; in experiment [2] (setting [8]), 98% (active); in experiment [2] (at 50.0 µM), 91.2% (active). Also, the growth inhibition in experiment [3] (setting [7]) was -4%; in experiment [3] (setting [8]), 97% (active); in experiment [3] (at 50.0 µM), 96.3% (active); in experiment [4] (setting [7]) it was 28%; in experiment [4] (setting [8]) it was 97% (active); in experiment [4] (at 50.0 µM) it was 81.8% (active). Moreover, the growth inhibition in experiment [5] (setting [7]) was 31%; in experiment [5] (setting [8]), 97% (active); in experiment [5] (at 50.0 µM), 93.8% (active); in experiment [6] (setting [7]), 20%; in experiment [6] (setting [8]) it was 98% (active); in experiment [6] (at 50.0 µM), 95.5% (active).

With `O=[N+]([O-])c1ccc(-c2ccc(-c3csc(Nc4ccccc4)n3)o2)cc1`, the growth inhibition in experiment [1] (setting [7]) is 42%; in experiment [1] (setting [8]), 96% (active); in experiment [1] (at 50.0 µM) it was 93.2% (active); in experiment [2] (setting [7]) it was 96% (active); in experiment [2] (setting [8]), 98% (active); in experiment [2] (at 50.0 µM), 93.4% (active). The growth inhibition is 44% in experiment [3] (setting [7]); 97% (active) in experiment [3] (setting [8]); 92.6% (active) in experiment [3] (at 50.0 µM); 63% in experiment [4] (setting [7]); 97% (active) in experiment [4] (setting [8]); 90.8% (active) in experiment [4] (at 50.0 µM). For the same compound, the growth inhibition is 97% (active) in experiment [5] (setting [7]); 98% (active) in experiment [5] (setting [8]); 93% (active) in experiment [5] (at 50.0 µM); 98% (active) in experiment [6] (setting [7]); 97% (active) in experiment [6] (setting [8]); 90.5% (active) in experiment [6] (at 50.0 µM).

With `O=C(Cc1nc2ccccc2s1)Nc1cccc(C(F)(F)F)c1`, the growth inhibition in experiment [1] (setting [7]) was 41%; in experiment [1] (setting [8]), 98% (active); in experiment [1] (at 50.0 µM), 92.2% (active); in experiment [2] (setting [7]) it was 39%; in experiment [2] (setting [8]), 100% (active); in experiment [2] (at 50.0 µM), 93.7% (active). Also, the growth inhibition in experiment [3] (setting [7]) is 54%; in experiment [3] (setting [8]), 99% (active); in experiment [3] (at 50.0 µM), 94.7% (active); in experiment [4] (setting [7]), 32%; in experiment [4] (setting [8]), 98% (active); in experiment [4] (at 50.0 µM), 92.6% (active). For the same compound, the growth inhibition in experiment [5] (setting [7]) is 35%; in experiment [5] (setting [8]), 99% (active); in experiment [5] (at 50.0 µM), 92.4% (active); in experiment [6] (setting [7]), 64%; in experiment [6] (setting [8]) it was 99% (active); in experiment [6] (at 50.0 µM) it was 93% (active).

With `CC(=O)OCc1ccc([N+](=O)[O-])o1`, the growth inhibition in experiment [1] (setting [7]) is 2%; in experiment [1] (setting [8]), 78% (active); in experiment [1] (at 50.0 µM) it was 96.3% (active); in experiment [2] (setting [7]) it was -7%; in experiment [2] (setting [8]), 22%; in experiment [2] (at 50.0 µM) it was 98.3% (active). Also, the growth inhibition in experiment [3] (setting [7]) is 3%; in experiment [3] (setting [8]), 67%; in experiment [3] (at 50.0 µM), 64.3%; in experiment [4] (setting [7]) it was 0%; in experiment [4] (setting [8]) it was 96% (active); in experiment [4] (at 50.0 µM), 98.2% (active). The growth inhibition in experiment [5] (setting [7]) was -2%; in experiment [5] (setting [8]), 73% (active); in experiment [5] (at 50.0 µM), 98.9% (active); in experiment [6] (setting [7]), 1%; in experiment [6] (setting [8]), 86% (active); in experiment [6] (at 50.0 µM), 98% (active).

Turning to `CCCCCCCCCCCC[n+]1ccc(C)cc1`, the growth inhibition is 33% in experiment [1] (setting [7]); 99% (active) in experiment [1] (setting [8]); 98.2% (active) in experiment [1] (at 50.0 µM); 76% (active) in experiment [2] (setting [7]); 100% (active) in experiment [2] (setting [8]); 99.2% (active) in experiment [2] (at 50.0 µM). Further, the growth inhibition in experiment [3] (setting [7]) was 33%; in experiment [3] (setting [8]), 99% (active); in experiment [3] (at 50.0 µM) it was 99% (active); in experiment [4] (setting [7]), 20%; in experiment [4] (setting [8]), 99% (active); in experiment [4] (at 50.0 µM), 96.8% (active). In addition, the growth inhibition in experiment [5] (setting [7]) is 80% (active); in experiment [5] (setting [8]) it was 99% (active); in experiment [5] (at 50.0 µM), 98.9% (active); in experiment [6] (setting [7]), 18%; in experiment [6] (setting [8]), 99% (active); in experiment [6] (at 50.0 µM) it was 98.3% (active).

Take `CCN(CC)CCCNc1cccc2ccc(OC)nc12`: the growth inhibition is 1% in experiment [1] (setting [7]); 50% in experiment [1] (setting [8]); 73.8% (active) in experiment [1] (at 50.0 µM); 0% in experiment [2] (setting [7]); 24% in experiment [2] (setting [8]); 13% in experiment [2] (at 50.0 µM). Moreover, the growth inhibition was -9% in experiment [3] (setting [7]); 60% in experiment [3] (setting [8]); 66% in experiment [3] (at 50.0 µM); -1% in experiment [4] (setting [7]); 33% in experiment [4] (setting [8]); 32.7% in experiment [4] (at 50.0 µM). The growth inhibition is 2% in experiment [5] (setting [7]); 40% in experiment [5] (setting [8]); 51.8% in experiment [5] (at 50.0 µM); 4% in experiment [6] (setting [7]); 28% in experiment [6] (setting [8]); 53.5% in experiment [6] (at 50.0 µM).

Consider `CCCCCCC[CH2][Sn]([CH2]CCCCCCC)([O]c1cccc2cccnc12)[O]c1cccc2cccnc12`, for which the growth inhibition in experiment [1] (setting [7]) is 21%; in experiment [1] (setting [8]), 21%; in experiment [1] (at 50.0 µM) it was 89.7% (active); in experiment [2] (setting [7]), 18%; in experiment [2] (setting [8]), 18%; in experiment [2] (at 50.0 µM), 87.7% (active). Also, the growth inhibition in experiment [3] (setting [7]) was 14%; in experiment [3] (setting [8]), 14%; in experiment [3] (at 50.0 µM), 89.7% (active); in experiment [4] (setting [7]), 9%; in experiment [4] (setting [8]), 9%; in experiment [4] (at 50.0 µM) it was 85.4% (active). The growth inhibition was 4% in experiment [5] (setting [7]); 4% in experiment [5] (setting [8]); 90.1% (active) in experiment [5] (at 50.0 µM); 10% in experiment [6] (setting [7]); 10% in experiment [6] (setting [8]); 86.3% (active) in experiment [6] (at 50.0 µM).

`COc1nc2nc(Cl)cc(C)c2c2ccccc12` (tested in a mixture with another compound): the growth inhibition in experiment [1] (setting [7]) was 33%; in experiment [1] (setting [8]), 94% (active); in experiment [1] (at 50.0 µM), 98.1% (active); in experiment [2] (setting [7]), 11%; in experiment [2] (setting [8]) it was 91% (active); in experiment [2] (at 50.0 µM) it was 65.2%. For the same compound, the growth inhibition in experiment [3] (setting [7]) is 8%; in experiment [3] (setting [8]), 76% (active); in experiment [3] (at 50.0 µM), 52.1%; in experiment [4] (setting [7]), 3%; in experiment [4] (setting [8]) it was 86% (active); in experiment [4] (at 50.0 µM), 71.8% (active). In addition, the growth inhibition was 5% in experiment [5] (setting [7]); 94% (active) in experiment [5] (setting [8]); 78.5% (active) in experiment [5] (at 50.0 µM); 17% in experiment [6] (setting [7]); 93% (active) in experiment [6] (setting [8]); 54.2% in experiment [6] (at 50.0 µM).
